Measurements as given in ChEMBL document CHEMBL1157539, “Thousands of chemical starting points for antimalarial lead identification” (Nature, 2010).

These molecules were tested on Plasmodium falciparum (assay: GSK_TCMDC: Inhibition of Plasmodium falciparum 3D7 in whole red blood cells, using parasite LDH activity as an index of growth. Test compounds present at 2uM).
Type: functional

First: Cc1nc2ccc(NC(=O)c3cc(S(=O)(=O)N(C)C)ccc3Cl)cc2s1
Second: COc1ccc(NC(=O)c2ccc(-c3ccc(-c4cccnc4)cc3)c(C)c2)cc1OCCN(C)C.Cl
The Inhibition of the first is lower: 91% for the first, 99% for the second.

`N#CCCN1CCN(Cc2cccc(-c3ccc(-c4nc5cc(F)ccc5[nH]4)cc3)c2)CC1.O=C(O)C(F)(F)F` and `CN1CCCC(CN2CCN(Cc3ccc(-c4cccc(-c5nc6ccccc6[nH]5)c4)cc3)CC2)C1.O=C(O)C(F)(F)F` (stereo not given) are the same in Inhibition: 100% for the first, 100% for the second.

Compared with `COCC(=O)Nc1nc2ccccc2[nH]1`, `CC(C)=CC1C(C(=O)n2c(=N)[nH]c3ccccc32)C1(C)C` (stereo not given) is higher in Inhibition: 98% for the first, 99% for the second.

Compared with `CCCCNc1cc(C)nc(NCc2ccccc2)n1`, `Oc1ccc2nc(NCCCc3ccccc3)nc(NCCCc3ccccc3)c2c1` is higher in Inhibition: 97% for the first, 100% for the second.

Compared with `COc1ccc2nccc([C@@H](O)CN3CCC(NCc4nc5ccccc5s4)CC3)c2c1.O=C(O)C(=O)O`, `COc1ccc2ncc(F)c(CCN3CCC(NCc4ccc5c(c4)CCO5)CC3)c2n1.Cl` is higher in Inhibition: 93% for the first, 100% for the second.

Compared with `COc1ccc2cc(-c3nc(-c4c(Cl)cccc4Cl)[nH]c3-c3ccnc(NCCCN4CCN(C)CC4)c3)ccc2c1.O=C(O)C(F)(F)F`, `CCCCNCc1ccc(-c2nc(CN(CCCN3CCN(C)CC3)C(=O)Nc3cccc(Cl)c3)cs2)cc1.O=C(O)C(F)(F)F` is higher in Inhibition: 98% for the first, 99% for the second.

First: Cc1cc(Nc2ncc(C#N)c(Nc3ccccc3C(N)=O)n2)ccc1N1CCN(C)CC1.Cl
Second: CN1CCCN(c2ccnc3cc4c(cc23)N(C(=O)c2ccc(Cl)cc2)CC4)CC1.Cl
The Inhibition of the first is lower: 94% for the first, 100% for the second.

Going from `Oc1cc(Nc2ccnc3cc(I)ccc23)ccc1F` to `Cc1ccc(O)cc1Nc1ccnc2ccc(C(C)(C)C)cc12`, the Inhibition rises from 99% to 100%.

Going from `O=C(Nc1cccnc1)c1cn(-c2ccccc2)nc1-c1cccs1` to `O=C(Nc1ccc(-c2cncc(NCCCN3CCCC3)c2)cc1)c1ccccc1`, the Inhibition falls from 99% to 94%.

`CCOc1cc(C(=O)Nc2ccc3nc(N(CC)CC)cc(C)c3c2)cc(OCC)c1OCC` and `CCOc1cc2c(cc1OCC)C(c1ccc(O)c(Cl)c1)NCC2.Cl` (stereo not given) are the same in Inhibition: 98% for the first, 98% for the second.

First: COc1cccc(O)c1CN1CCC2(CCCN(Cc3ccc(F)cc3)C2)C1 (stereo not given)
Second: Cc1ccccc1OCCCN1CCN(CC(c2ccc(F)cc2)N2CCN(C(C)C)CC2)CC1.Cl (stereo not given)
The Inhibition of the first is lower: 98% for the first, 99% for the second.

Compared with `Cc1cc2c(cc1C(F)(F)F)N(C(=O)Nc1cc(OCCN(C)C)cc(C(F)(F)F)c1)CC2.Cl`, `CN(C)CCCOc1ccc(CCNCc2cccc(Oc3ccc(Cl)cc3)c2)cc1.O=C(O)C(F)(F)F` is lower in Inhibition: 100% for the first, 94% for the second.

Compared with `Cl.N=C(NCCc1ccc(Cl)c(Cl)c1)c1ccc2ccccc2c1`, `C=CCNc1cc(-c2ccccn2)nc(-c2ccccn2)n1` is lower in Inhibition: 100% for the first, 94% for the second.

First: N#Cc1ccc(N[C@@H](CC2CCCCC2)C(=O)NCc2cc(F)c(F)cc2F)c2ccccc12.O=C(O)C(F)(F)F
Second: O=C(O)C(F)(F)F.O=[N+]([O-])c1ccc(Oc2ccccc2CNCC2CCN(CC3CCCCC3)CC2)cc1
The Inhibition of the first is higher: 94% for the first, 89% for the second.

Compared with `Fc1ccc(C=NN=c2cc[nH]c3ccccc23)cc1`, `O=C(N/C(=C/c1cccc([N+](=O)[O-])c1)c1nc2ccccc2[nH]1)c1cccc(Br)c1` is lower in Inhibition: 100% for the first, 85% for the second.

Compared with `Cc1ccc(-c2ccn(Cc3cccc(OCc4ccccc4)c3)n2)cn1.Cc1ccc(-c2ccnn2Cc2cccc(OCc3ccccc3)c2)cn1`, `CN(C)CCOc1ccc(-c2cc(-c3ccc(Cl)c(O)c3)c(-c3ccncc3)o2)cc1.Cl` is higher in Inhibition: 82% for the first, 100% for the second.

Compared with `CCOc1ccccc1CON1C(N)=NC(N)=NC1(C)C`, `Cc1cc(N(C)CCCN(C)C)nc(Nc2ccc(Cl)cc2)n1` is higher in Inhibition: 90% for the first, 100% for the second.

Going from `COc1cccc2cc(C(=O)N[C@@H](CC(C)C)C(=O)N[C@H](/C=N/N(C)C(=O)OC(C)(C)C)CC(=O)OC(C)(C)C)oc12` to `COc1cccc(NC(=O)c2cc(Br)cc(N3CCN(c4ccncc4)CC3)c2)c1.O=C(O)C(F)(F)F`, the Inhibition rises from 87% to 100%.

Compared with `c1ccc(CN2CCc3cc4nccc(N5CCNCC5)c4cc32)cc1`, `O=C(Nc1cccc(-c2ccc(CN3CCNCC3)cc2)c1)c1cccc(Cl)c1.O=C(O)C(F)(F)F` is lower in Inhibition: 100% for the first, 92% for the second.

First: O=C(CSc1cccc[n+]1[O-])c1ccc(Cc2ncc(C(F)(F)F)cc2Cl)s1
Second: O=C(Nc1ccc(N2CCN(c3ncccc3C(F)(F)F)CC2)nc1)c1cccs1
The Inhibition of the first is higher: 99% for the first, 83% for the second.

These molecules were tested on Plasmodium falciparum (assay: GSK_TCMDC: Inhibition of Plasmodium falciparum Dd2 in whole red blood cells, using parasite LDH activity as an index of growth. Test compounds present at 2uM).
Type: functional

Compared with `Cc1nc2ccc(NC(=O)c3cc(S(=O)(=O)N(C)C)ccc3Cl)cc2s1`, `COc1ccc(NC(=O)c2ccc(-c3ccc(-c4cccnc4)cc3)c(C)c2)cc1OCCN(C)C.Cl` is lower in Inhibition: 77% for the first, 73% for the second.

First: N#CCCN1CCN(Cc2cccc(-c3ccc(-c4nc5cc(F)ccc5[nH]4)cc3)c2)CC1.O=C(O)C(F)(F)F
Second: CN1CCCC(CN2CCN(Cc3ccc(-c4cccc(-c5nc6ccccc6[nH]5)c4)cc3)CC2)C1.O=C(O)C(F)(F)F (stereo not given)
The Inhibition of the first is lower: 35% for the first, 100% for the second.

Going from `COCC(=O)Nc1nc2ccccc2[nH]1` to `CC(C)=CC1C(C(=O)n2c(=N)[nH]c3ccccc32)C1(C)C` (stereo not given), the Inhibition rises from 1% to 3%.

Compared with `CCCCNc1cc(C)nc(NCc2ccccc2)n1`, `Oc1ccc2nc(NCCCc3ccccc3)nc(NCCCc3ccccc3)c2c1` is higher in Inhibition: 37% for the first, 93% for the second.

Compared with `COc1ccc2nccc([C@@H](O)CN3CCC(NCc4nc5ccccc5s4)CC3)c2c1.O=C(O)C(=O)O`, `COc1ccc2ncc(F)c(CCN3CCC(NCc4ccc5c(c4)CCO5)CC3)c2n1.Cl` is higher in Inhibition: 5% for the first, 30% for the second.

First: COc1ccc2cc(-c3nc(-c4c(Cl)cccc4Cl)[nH]c3-c3ccnc(NCCCN4CCN(C)CC4)c3)ccc2c1.O=C(O)C(F)(F)F
Second: CCCCNCc1ccc(-c2nc(CN(CCCN3CCN(C)CC3)C(=O)Nc3cccc(Cl)c3)cs2)cc1.O=C(O)C(F)(F)F
The Inhibition of the first is higher: 80% for the first, 73% for the second.

Compared with `Cc1cc(Nc2ncc(C#N)c(Nc3ccccc3C(N)=O)n2)ccc1N1CCN(C)CC1.Cl`, `CN1CCCN(c2ccnc3cc4c(cc23)N(C(=O)c2ccc(Cl)cc2)CC4)CC1.Cl` is lower in Inhibition: 94% for the first, 0% for the second.

Going from `Oc1cc(Nc2ccnc3cc(I)ccc23)ccc1F` to `Cc1ccc(O)cc1Nc1ccnc2ccc(C(C)(C)C)cc12`, the Inhibition rises from 99% to 100%.

Compared with `O=C(Nc1cccnc1)c1cn(-c2ccccc2)nc1-c1cccs1`, `O=C(Nc1ccc(-c2cncc(NCCCN3CCCC3)c2)cc1)c1ccccc1` is lower in Inhibition: 61% for the first, 49% for the second.

Compared with `CCOc1cc(C(=O)Nc2ccc3nc(N(CC)CC)cc(C)c3c2)cc(OCC)c1OCC`, `CCOc1cc2c(cc1OCC)C(c1ccc(O)c(Cl)c1)NCC2.Cl` (stereo not given) is higher in Inhibition: 9% for the first, 98% for the second.

Compared with `COc1cccc(O)c1CN1CCC2(CCCN(Cc3ccc(F)cc3)C2)C1` (stereo not given), `Cc1ccccc1OCCCN1CCN(CC(c2ccc(F)cc2)N2CCN(C(C)C)CC2)CC1.Cl` (stereo not given) is lower in Inhibition: 72% for the first, 64% for the second.

Compared with `Cc1cc2c(cc1C(F)(F)F)N(C(=O)Nc1cc(OCCN(C)C)cc(C(F)(F)F)c1)CC2.Cl`, `CN(C)CCCOc1ccc(CCNCc2cccc(Oc3ccc(Cl)cc3)c2)cc1.O=C(O)C(F)(F)F` is higher in Inhibition: 19% for the first, 26% for the second.

First: Cl.N=C(NCCc1ccc(Cl)c(Cl)c1)c1ccc2ccccc2c1
Second: C=CCNc1cc(-c2ccccn2)nc(-c2ccccn2)n1
The Inhibition of the first is lower: 29% for the first, 79% for the second.

Going from `N#Cc1ccc(N[C@@H](CC2CCCCC2)C(=O)NCc2cc(F)c(F)cc2F)c2ccccc12.O=C(O)C(F)(F)F` to `O=C(O)C(F)(F)F.O=[N+]([O-])c1ccc(Oc2ccccc2CNCC2CCN(CC3CCCCC3)CC2)cc1`, the Inhibition falls from 39% to 28%.

Compared with `Fc1ccc(C=NN=c2cc[nH]c3ccccc23)cc1`, `O=C(N/C(=C/c1cccc([N+](=O)[O-])c1)c1nc2ccccc2[nH]1)c1cccc(Br)c1` is lower in Inhibition: 100% for the first, 88% for the second.

Compared with `Cc1ccc(-c2ccn(Cc3cccc(OCc4ccccc4)c3)n2)cn1.Cc1ccc(-c2ccnn2Cc2cccc(OCc3ccccc3)c2)cn1`, `CN(C)CCOc1ccc(-c2cc(-c3ccc(Cl)c(O)c3)c(-c3ccncc3)o2)cc1.Cl` is higher in Inhibition: 64% for the first, 99% for the second.

First: CCOc1ccccc1CON1C(N)=NC(N)=NC1(C)C
Second: Cc1cc(N(C)CCCN(C)C)nc(Nc2ccc(Cl)cc2)n1
The Inhibition of the first is lower: 1% for the first, 79% for the second.

First: COc1cccc2cc(C(=O)N[C@@H](CC(C)C)C(=O)N[C@H](/C=N/N(C)C(=O)OC(C)(C)C)CC(=O)OC(C)(C)C)oc12
Second: COc1cccc(NC(=O)c2cc(Br)cc(N3CCN(c4ccncc4)CC3)c2)c1.O=C(O)C(F)(F)F
The Inhibition of the first is lower: 67% for the first, 79% for the second.

Compared with `c1ccc(CN2CCc3cc4nccc(N5CCNCC5)c4cc32)cc1`, `O=C(Nc1cccc(-c2ccc(CN3CCNCC3)cc2)c1)c1cccc(Cl)c1.O=C(O)C(F)(F)F` is lower in Inhibition: 99% for the first, 4% for the second.

Compared with `O=C(CSc1cccc[n+]1[O-])c1ccc(Cc2ncc(C(F)(F)F)cc2Cl)s1`, `O=C(Nc1ccc(N2CCN(c3ncccc3C(F)(F)F)CC2)nc1)c1cccs1` is higher in Inhibition: 0% for the first, 40% for the second.
